36 compounds from PubChem BioAssay (NCI) can be followed below.

Each structure is given as a SMILES string. About 83,000 compounds went through this panel and 20% of them were active in at least one assay; those are over-represented in the sample as a whole.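 Note: values are percent growth. 100 is the growth of untreated cells, values between 100 and 0 indicate rising inhibition; between -100 and 0 indicates cell death.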 Active and inactive are the calls of the source. Rule for the calls: active = growth percent below 10; inactive = the rest.

In one assay the test system is NCI-H522 lung. Description: NCI-60 one-dose screen, 48 h (100 = growth as untreated, 0 = no growth, -100 = all killed). The following applies: 10 µM unless noted.
As to `N#Cc1nc(-c2ccc(Cl)cc2)oc1S(=O)(=O)N1CCN(c2ccc(F)cc2)CC1`, the growth was 65.9% (inactive). Same read-out and setting: the same measure for `COc1c(B(O)O)cccc1-c1nc2c(F)cc3[nH]ncc3c2c2c1CCCC2`: 1.23% (active).

Take `O=S(=O)(NCCNc1nccc(-c2c(-c3ccc(F)c(O)c3)nc3sccn23)n1)c1ccc(O)cc1`: the growth is 25.4% (inactive).

On to `CCOC(=O)C(=O)C(C(=O)OCC)c1ccccc1` (stereo unspecified), for which the growth was 101% (inactive). The same measure, in the same setting: the same measure for `COc1ccc(C(=O)/C=C/c2c(C(F)(F)F)nc3ccccn23)cc1OC`: 10.8% (inactive); for `CC(=O)O[C@H]1CC2CCC3C(CC[C@@]4(C)C3C[C@H]([N+]3(C)CCCCC3)[C@@H]4OC(C)=O)[C@@]2(C)C[C@@H]1N1CCCCC1` (stereo partly specified): 95.8% (inactive). On the same count and under the same terms, the value for `O=C1c2ccc3c4c5ccc(c24)C(=O)N1CCCOCCCCOCCCNCc1ccc(cc1)CNCCCOCCCCOCCCN(C3=O)C5=O` was -39.2% (active). The same measure, in the same setting: the same measure for `CC(O)(c1ccccc1)C(c1ccccc1)C1CCCCN1` (stereo unspecified): 95.1% (inactive); for `CCCC/C=C/[C@@H]1C[C@H]1CCO`: 78.3% (inactive). As for `COc1ccc(OC)c(Nc2nnc(-c3ccc(O)c(OC)c3)o2)c1`, the growth is 61.1% (inactive). Still for that read-out and setting: the same measure for `N#CC1=C(N)Oc2c(ccc3ccccc23)C1c1ccccc1` (stereo unspecified): -15.8% (active); for `OCCn1cc(-c2nc(-c3c[nH]c4ncccc34)cs2)c2ccccc21`: 58.6% (inactive); for `Cn1cc(-c2csc(-c3cn(C(=O)OC(C)(C)C)c4ccc(Br)cc34)n2)c2ccnc(Cl)c21`: 66.7% (inactive). As for `O=S(=O)(c1ccccc1)n1cc2c(c1)-c1nc(Nc3ncccn3)sc1CC2`, the growth is 55.3% (inactive).

The next assay deals with A549/ATCC NSCLC. The assay is described as above. The following applies: 10 µM unless noted.
With `CCOc1ccc(NC(=O)CSc2oc(-c3ccccc3)nc2S(=O)(=O)c2ccc(C)cc2)cc1`, the growth is 41.1% (inactive). On the same count and under the same terms, the value for `O=C(/C=C/c1cccc(Cl)c1)c1ccc(Nc2nc(Nc3ccc(F)cc3)nc(Nc3ccc(Cl)cc3)n2)cc1` was 87.1% (inactive). Turning to `Cn1c(I)c(C#CCO[Si](C)(C)C(C)(C)C)c(=O)[nH]c1=O`, the growth was 107% (inactive). Still for that read-out and setting: the value for `CC(=O)Oc1ccc(C)cc1C` was 100% (inactive). For the compound `COc1cc(C2CC(c3ccc(Nc4nc(Nc5ccc(Cl)cc5)nc(Nc5ccc(Cl)cc5)n4)cc3)=NN2C(C)=O)cc(OC)c1OC` (stereo unspecified), the growth was 91.1% (inactive). The same measure, in the same setting: the value for `c1cnc2c(-c3nc4ccc5[nH]ncc5c4c4c3CCCC4)c[nH]c2c1` was 16.6% (inactive); that for `COc1ccc(/C=C/C(=O)c2cc3c(N)c(C(=O)Nc4cccc5ccccc45)sc3nc2C)cc1` was 68.7% (inactive); that for `O=C1/C(=C/c2ccc([N+](=O)[O-])cc2)COc2ccc(O)cc21` was 97.1% (inactive). For the compound `CCOCCNC1=C(Cl)C(=O)c2ccccc2C1=O`, the growth was 101% (inactive). Still for that read-out and setting: the same measure for `CCN(CC)c1ccc(\C=N/N=C(N)/C(N)=N\N=C/c2ccc(N(CC)CC)cc2)cc1`: 104% (inactive); for `CSc1nc2ccccc2cc1/C=C1/C=C(c2ccccc2)NC1=O`: 81.9% (inactive). Take `Cn1cc(-c2ccc3nc(-c4ccc(CC(=O)ONc5cc(C(C)(C)C)on5)cc4)cnc3c2)cn1`: the growth was 31.1% (inactive). For `Nc1ncnc2c1C(c1ccccc1)c1ccc3ccccc3c1O2` (stereo unspecified), the growth is 86% (inactive).

Take `N#Cc1nc(-c2ccc(F)cc2)oc1S(=O)(=O)N1CCOCC1`: the growth is 107% (inactive). As to `O=C(CSc1nc2sc3c(c2c(=O)n1-c1ccccc1)CCCCC3)N/N=C/c1cccc([N+](=O)[O-])c1`, the growth is 27.8% (inactive). Take `O=C(Nc1cccc(Cl)c1)Nc1cccc(Cn2c(=O)[nH]c3ccc(Oc4ncccn4)cc3c2=O)c1`: the growth is 40.4% (inactive). The same measure, in the same setting: the value for `CCOC(=O)Cc1cnc(N/N=C(\C)c2cc3ccccc3o2)s1` was 91.5% (inactive); that for `COC1/C=C/OC2(C)Oc3c(C)c(O)c4c(O)c(c(/C=N/Nc5ccc([N+](=O)[O-])cc5[N+](=O)[O-])c(O)c4c3C2=O)NC(=O)C(C)=C/C=C/C(C)C(O)C(C)C(O)C(C)C(OC(C)=O)C1C` (stereo unspecified) was 82.9% (inactive). As to `COC(=O)CC[C@@H]1O[C@@H](c2cccc(C(F)(F)F)c2)[C@@H](O)[C@H]1O`, the growth is 107% (inactive). Same read-out and setting: the same measure for `COc1ccc(/C=N/NC(=O)c2ccc(-n3cc(-c4ccccc4)nn3)cc2)cc1OC`: 104% (inactive); for `COC(=O)c1c2c(c(C)[n+]([O-])c1C)C(=O)C(NCc1cccc(OC)c1)=CC2=O`: 12.9% (inactive); for `Nc1n[nH]c2cccc(C#Cc3cccc(C(=O)Nc4cc(C(F)(F)F)cc(C(F)(F)F)c4)c3)c12`: 80.4% (inactive).
